Article PMC4336329 (PLoS ONE, 2015)
Among all 310,000 compounds or so, about 14,000 (4.5%) showed an effect of 50% or more. Effects have a minus sign here. The full list was thinned out, with strong results kept by preference.
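Further: peak tail current of the secondary pulse compared with the same well before compound.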

Each compound was assayed against human ether-à-go-go-related gene (hERG) potassium channel (human, UniProt Q12809) (assay: primary screen, population patch clamp on CHO cells stably expressing hERG; higher = less effect of the substance).
human ether-à-go-go-related gene (hERG) potassium channel, sequence (Q12809 whole entry, looked up): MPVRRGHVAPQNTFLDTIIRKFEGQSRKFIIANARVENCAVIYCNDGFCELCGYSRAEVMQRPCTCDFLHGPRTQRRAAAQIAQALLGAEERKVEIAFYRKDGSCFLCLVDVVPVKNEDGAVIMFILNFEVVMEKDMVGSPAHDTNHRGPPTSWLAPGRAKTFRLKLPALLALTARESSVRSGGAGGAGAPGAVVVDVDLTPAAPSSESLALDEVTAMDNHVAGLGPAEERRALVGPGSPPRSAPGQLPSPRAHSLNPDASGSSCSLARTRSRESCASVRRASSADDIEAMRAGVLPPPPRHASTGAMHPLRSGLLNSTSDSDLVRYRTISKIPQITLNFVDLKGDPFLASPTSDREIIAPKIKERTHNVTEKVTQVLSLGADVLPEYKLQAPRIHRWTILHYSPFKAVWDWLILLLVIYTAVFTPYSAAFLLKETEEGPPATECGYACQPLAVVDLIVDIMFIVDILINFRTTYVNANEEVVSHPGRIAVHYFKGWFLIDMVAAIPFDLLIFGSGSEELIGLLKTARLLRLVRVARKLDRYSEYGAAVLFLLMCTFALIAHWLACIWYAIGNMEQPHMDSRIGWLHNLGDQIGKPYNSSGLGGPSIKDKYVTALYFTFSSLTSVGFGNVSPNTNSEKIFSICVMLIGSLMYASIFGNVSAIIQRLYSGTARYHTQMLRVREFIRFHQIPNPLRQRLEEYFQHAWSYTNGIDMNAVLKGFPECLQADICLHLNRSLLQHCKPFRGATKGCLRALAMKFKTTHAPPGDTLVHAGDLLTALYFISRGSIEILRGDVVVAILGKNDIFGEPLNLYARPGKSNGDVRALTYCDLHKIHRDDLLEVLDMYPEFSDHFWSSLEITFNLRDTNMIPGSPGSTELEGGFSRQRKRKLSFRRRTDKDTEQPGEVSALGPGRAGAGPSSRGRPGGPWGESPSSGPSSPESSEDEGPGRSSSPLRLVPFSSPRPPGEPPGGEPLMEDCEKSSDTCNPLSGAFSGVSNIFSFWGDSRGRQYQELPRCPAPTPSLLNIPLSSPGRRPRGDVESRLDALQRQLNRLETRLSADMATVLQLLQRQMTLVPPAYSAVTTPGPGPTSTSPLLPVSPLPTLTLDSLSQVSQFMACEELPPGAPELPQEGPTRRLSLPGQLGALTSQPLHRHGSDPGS
In the case of `CSCC(=O)N1CCCC(CO)(CCCc2ccccc2)C1` (stereo not drawn), the “hERG current change (%, negative = inhibition) at 10uM” value is reported as -4.78%. With `S=C1NC[C@H](Cc2ccccc2)N1CCCCC1CCCCC1` the “hERG current change (%, negative = inhibition) at 10uM” value was 4.71%. With `O=C(Nc1ccc(F)cc1)c1cc2ccccc2o1` the “hERG current change (%, negative = inhibition) at 10uM” value was 20%. In the case of `O=C(CCC1CCCC1)NCCS(=O)(=O)N1CCN(c2ccccc2)CC1`, the “hERG current change (%, negative = inhibition) at 10uM” value is reported as -12.9%. In the case of `O=C1CCN(Cc2cccnc2)CCN1[C@H](CO)c1ccccc1`, the “hERG current change (%, negative = inhibition) at 10uM” value is reported as 16%. For `CCC(Oc1ccccc1)C(=O)Nc1ccccc1C(=O)N1CCN(C)CC1` (stereo not drawn), the “hERG current change (%, negative = inhibition) at 10uM” value was 0.0528%. With `CCCC(O)(c1ccc(OC)cc1)C(CN(C)C)c1ccccc1` (stereo not drawn) the “hERG current change (%, negative = inhibition) at 10uM” value was -4.69%. `S=C(Nc1ccccn1)NC1CCCC1` was tested, and the “hERG current change (%, negative = inhibition) at 10uM” value was -17.6%. For `CCC(=O)OC1(Cc2ccc(CC)cc2)CC(C)N(C)CC1C.Cl` (stereo not drawn), the “hERG current change (%, negative = inhibition) at 10uM” value was -59.4%. For `O=C(N/N=C/c1ccc(OC(=O)c2cccc(F)c2)cc1)c1cccnc1`, the “hERG current change (%, negative = inhibition) at 10uM” value was -69.6%. `C#CC1(NC(=O)NC(C)(C)C)CCCCC1` was tested, and the “hERG current change (%, negative = inhibition) at 10uM” value was 15.7%. For `Cn1c(=O)c2c(nc(SCC(=O)NCc3ccc4c(c3)OCO4)n2Cc2ccc(Cl)cc2)n(C)c1=O`, the “hERG current change (%, negative = inhibition) at 10uM” value was -50.6%. For `O=C(NCCC1=CCCCC1)C1CCN(S(=O)(=O)c2cccs2)CC1`, the “hERG current change (%, negative = inhibition) at 10uM” value was -29.2%. For `NS(=O)(=O)c1cc(C(=O)NC2CCSc3ccccc32)ccc1Cl` (stereo not drawn), the “hERG current change (%, negative = inhibition) at 10uM” value was 7.27%. With `O=C1C=C(O)c2cccc3cccc1c23` the “hERG current change (%, negative = inhibition) at 10uM” value was 28.3%. For `CC(C)n1cc(CN2CCC(C(=O)Nc3cccc(-c4cscn4)c3)CC2)cn1`, the “hERG current change (%, negative = inhibition) at 10uM” value was -32.8%. With `CN(C)S(=O)(=O)c1cccc(C(=O)N(Cc2ccc(F)cc2)Cc2ccco2)c1` the “hERG current change (%, negative = inhibition) at 10uM” value was -52.3%. `COc1ccc2nc(SCc3cccc(C)c3)nc(C)c2c1` was tested, and the “hERG current change (%, negative = inhibition) at 10uM” value was -10.9%. In the case of `CCOC(=O)C1=C(COC(=O)C2CC(=O)N(c3ccc(C)cc3)C2)NC(=O)NC1C` (stereo not drawn), the “hERG current change (%, negative = inhibition) at 10uM” value is reported as -7.55%. With `Cc1cccn2c(=O)c3cc(C(=O)NCCCOC(C)C)sc3nc12` the “hERG current change (%, negative = inhibition) at 10uM” value was -6.24%. For `C#CCOCCOCCOCCNc1nc(N2CCN(C(=O)[C@H](CCC(=O)O)n3cc(C(N)Cc4ccc(O)cc4)nn3)CC2)nc(N2CCN(C(=O)[C@H](Cc3cc4ccccc4[nH]3)n3cc(C(N)[C@H](C)CC)nn3)CC2)n1.Cl` (stereo partly drawn), the “hERG current change (%, negative = inhibition) at 10uM” value was 5.43%. For `CCn1c2ccccc2c2cc(NC(=O)c3cccc(OC)c3)ccc21`, the “hERG current change (%, negative = inhibition) at 10uM” value was 13.9%. In the case of `O=C(N/N=C/c1ccc([N+](=O)[O-])cc1)C(=O)N1CCCC1`, the “hERG current change (%, negative = inhibition) at 10uM” value is reported as 13.5%. With `O=C(/C=C/c1ccc(F)cc1)NCCNC(=O)/C=C/c1ccc(F)cc1` the “hERG current change (%, negative = inhibition) at 10uM” value was 35.7%. With `CNC(=S)N/N=C/c1cn(CCOc2cccc(OC)c2)c2ccccc12` the “hERG current change (%, negative = inhibition) at 10uM” value was 3.42%. For `CCOC(=O)c1cccc(NC(=O)CCn2cccc2)c1`, the “hERG current change (%, negative = inhibition) at 10uM” value was -27.7%. In the case of `O=C(CCS(=O)(=O)c1ccccc1)Nc1nc2c(s1)CCCC2`, the “hERG current change (%, negative = inhibition) at 10uM” value is reported as 0.42%. `N#Cc1cnc(SCC(=O)N2CCCC2)nc1N` was tested, and the “hERG current change (%, negative = inhibition) at 10uM” value was 13.1%. With `COc1ccc(S(=O)(=O)N2CCOCC2)cc1NC(=O)CC1CCCC1` the “hERG current change (%, negative = inhibition) at 10uM” value was -6.2%. With `CCCCn1c(O)c(C(CC)=NCCCN(C)C)c(=O)[nH]c1=O` the “hERG current change (%, negative = inhibition) at 10uM” value was -29.2%. `CCc1ccc(CN(C)C(=O)C2CCC(=O)N(Cc3cccc(OC)c3)C2)nc1` (stereo not drawn) was tested, and the “hERG current change (%, negative = inhibition) at 10uM” value was -18.8%. In the case of `CCN1CCc2nc3ccccc3c(C(=O)Nc3ccc(C#N)cc3)c2C1`, the “hERG current change (%, negative = inhibition) at 10uM” value is reported as -71%. In the case of `OCCN1CCN(Cc2cc(Cl)c3cccnc3c2O)CC1`, the “hERG current change (%, negative = inhibition) at 10uM” value is reported as 16.6%. For `O=C(O)C1CCCCC1C(=O)Nc1cc(Cl)ccc1Cl` (stereo not drawn), the “hERG current change (%, negative = inhibition) at 10uM” value was 10.3%. `Brc1ccc([C@H]2CN3CCSC3=N2)cc1.O=C(O)C(=O)O` was tested, and the “hERG current change (%, negative = inhibition) at 10uM” value was -35.7%. `Cc1ccccc1-n1nc(C(=O)c2cccs2)cc(-c2nc3ccccc3[nH]2)c1=N` was tested, and the “hERG current change (%, negative = inhibition) at 10uM” value was -1.9%. For `Cc1cccc(C(=O)Oc2csc(=S)n2C(=O)c2cccc(C)c2)c1`, the “hERG current change (%, negative = inhibition) at 10uM” value was 6.76%. `Cc1nc2cc(NC(=O)NCc3ccco3)ccc2o1` was tested, and the “hERG current change (%, negative = inhibition) at 10uM” value was 9.7%. For `CCCN(c1ccc(C)cc1)c1nc(=O)c2cccnc2s1`, the “hERG current change (%, negative = inhibition) at 10uM” value was -28%. `CCC(=O)N1CCN(c2ccccc2NC(=O)c2ccc([N+](=O)[O-])o2)CC1` was tested, and the “hERG current change (%, negative = inhibition) at 10uM” value was -69%. With `O=C(Cn1nc(Cc2cccnc2)c2ccccc2c1=O)N1CCN(c2ccccn2)CC1` the “hERG current change (%, negative = inhibition) at 10uM” value was -23.1%. `COc1ccc(CN(C)C2CCCCC2)cc1` was tested, and the “hERG current change (%, negative = inhibition) at 10uM” value was -25.1%. For `O=C(CCc1nc2ccccc2c(=O)[nH]1)NNC(=O)COc1cccc(F)c1`, the “hERG current change (%, negative = inhibition) at 10uM” value was -1.88%. For `CSc1nccc(Oc2cncc(Cl)c2)n1`, the “hERG current change (%, negative = inhibition) at 10uM” value was 8.61%. `O=S(=O)(Nc1cccc(-n2cnnn2)c1)c1ccccc1C(F)(F)F` was tested, and the “hERG current change (%, negative = inhibition) at 10uM” value was 12%. For `Cc1nn(Cc2ccccc2)c(C)c1NC(=O)c1ccc([N+](=O)[O-])cc1[N+](=O)[O-]`, the “hERG current change (%, negative = inhibition) at 10uM” value was -57%. `Cc1cccc(OCC(=O)Nc2ccccc2N2CCN(C)CC2)c1` was tested, and the “hERG current change (%, negative = inhibition) at 10uM” value was -51.2%. With `CC1CCCN(Cc2ccc(OCc3ccccc3)cc2)C1` (stereo not drawn) the “hERG current change (%, negative = inhibition) at 10uM” value was -43.3%. With `CC1=Nc2ccc(Br)cc2C(c2ccccc2)N1CC(=O)O` (stereo not drawn) the “hERG current change (%, negative = inhibition) at 10uM” value was 33.7%. In the case of `Cc1cc(-c2nn(-c3ccccc3F)cc2CN2CCCC(CO)C2)c(C)s1` (stereo not drawn), the “hERG current change (%, negative = inhibition) at 10uM” value is reported as -7.33%. In the case of `O=C(Nc1cccc(/C=C/c2ccccn2)c1)c1ccc(-n2cncn2)c([N+](=O)[O-])c1`, the “hERG current change (%, negative = inhibition) at 10uM” value is reported as -24.9%. `CN(Cc1cnn(C)c1)C(=O)c1ccc(OC2CCN(CCc3ccccc3)CC2)cc1` was tested, and the “hERG current change (%, negative = inhibition) at 10uM” value was -42.9%. In the case of `COc1cccc(Nc2nc(N)nc(CCl)n2)c1`, the “hERG current change (%, negative = inhibition) at 10uM” value is reported as 0.476%. For `O=C(Nc1cccc([N+](=O)[O-])c1)C1CCN(C(=O)Cc2ccccc2)CC1`, the “hERG current change (%, negative = inhibition) at 10uM” value was -43.3%. `O=C(CC12CC3CC(CC(C3)C1)C2)Nc1ccc2c(c1)COC2=O` was tested, and the “hERG current change (%, negative = inhibition) at 10uM” value was -9.44%. With `c1cnc(N2CCN(c3nc4ccccc4n4cnnc34)CC2)nc1` the “hERG current change (%, negative = inhibition) at 10uM” value was -27.6%. `COc1ccc(CCN(C)C2CCCN(S(=O)(=O)c3ccccc3)C2)cc1OC` (stereo not drawn) was tested, and the “hERG current change (%, negative = inhibition) at 10uM” value was -77.2%.
